Legend:
Experiment in all cases: DAPPL (digital affinity profiling via proximity ligation, sequencing); 10 mM Tris-HCl pH 7.5, 50 mM NaCl, 1 mM DTT, 4% glycerol, room temperature, 30 min; GST-TFs on glutathione beads, 16-mer random dsDNA library, 0.1% formaldehyde crosslink after washing; high values mean tight binding
[1] = molecular target: T1, FLI1 (Homo sapiens, UniProt Q01543 1-452); settings: protein: recombinant; tags: N-terminal GST; dsDNA, one strand shown
T1 sequence: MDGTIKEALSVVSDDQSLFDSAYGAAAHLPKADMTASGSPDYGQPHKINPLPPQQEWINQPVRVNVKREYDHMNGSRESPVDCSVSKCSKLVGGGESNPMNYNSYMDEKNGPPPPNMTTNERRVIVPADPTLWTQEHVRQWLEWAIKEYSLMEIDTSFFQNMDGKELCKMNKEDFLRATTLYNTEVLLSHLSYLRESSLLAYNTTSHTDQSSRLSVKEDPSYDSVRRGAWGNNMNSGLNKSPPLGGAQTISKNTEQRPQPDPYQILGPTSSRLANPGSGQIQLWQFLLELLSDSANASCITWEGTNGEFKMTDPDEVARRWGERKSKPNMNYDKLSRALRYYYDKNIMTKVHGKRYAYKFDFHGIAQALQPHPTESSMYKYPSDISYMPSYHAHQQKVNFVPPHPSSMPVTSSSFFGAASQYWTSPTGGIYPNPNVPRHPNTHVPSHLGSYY
Outline: (§1)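 Sequencing on an Illumina NextSeq500 followed washing, crosslinking with 0.1% formaldehyde, proximity ligation (BsaI/T4 ligase, 1 h, 37 °C) and PCR amplification of pools that had been incubated for 30 min at room temperature with 200 nmole of a random double-stranded 16-mer DNA library in Tris/NaCl/DTT/glycerol buffer. Each pool held DNA-barcoded human transcription factors, expressed in yeast as GST fusions and captured on glutathione beads, plus a tag-only sample. Binding signal is a hexamer's read frequency for a factor divided by its frequency in the tag-only sample.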

[2] = molecular target: T2, ELK1 (Homo sapiens, UniProt P19419 1-428); settings: protein: recombinant; tags: N-terminal GST; dsDNA, one strand shown
T2 sequence: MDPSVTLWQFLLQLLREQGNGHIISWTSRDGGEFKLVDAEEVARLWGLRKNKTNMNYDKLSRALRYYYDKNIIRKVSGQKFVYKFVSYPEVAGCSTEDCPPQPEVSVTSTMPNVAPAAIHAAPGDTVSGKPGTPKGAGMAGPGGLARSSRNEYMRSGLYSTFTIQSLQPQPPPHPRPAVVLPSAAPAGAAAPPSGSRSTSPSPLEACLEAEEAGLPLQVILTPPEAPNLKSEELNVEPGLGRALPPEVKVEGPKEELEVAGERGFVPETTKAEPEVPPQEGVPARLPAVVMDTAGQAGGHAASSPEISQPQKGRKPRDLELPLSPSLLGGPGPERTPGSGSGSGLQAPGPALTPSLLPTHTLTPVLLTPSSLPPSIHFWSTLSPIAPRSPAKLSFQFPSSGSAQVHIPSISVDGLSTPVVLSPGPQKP
Outline: as §1

[3] = molecular target: T3, GABPA (Homo sapiens, UniProt Q06546 1-454); settings: protein: recombinant; tags: N-terminal GST; dsDNA, one strand shown
T3 sequence: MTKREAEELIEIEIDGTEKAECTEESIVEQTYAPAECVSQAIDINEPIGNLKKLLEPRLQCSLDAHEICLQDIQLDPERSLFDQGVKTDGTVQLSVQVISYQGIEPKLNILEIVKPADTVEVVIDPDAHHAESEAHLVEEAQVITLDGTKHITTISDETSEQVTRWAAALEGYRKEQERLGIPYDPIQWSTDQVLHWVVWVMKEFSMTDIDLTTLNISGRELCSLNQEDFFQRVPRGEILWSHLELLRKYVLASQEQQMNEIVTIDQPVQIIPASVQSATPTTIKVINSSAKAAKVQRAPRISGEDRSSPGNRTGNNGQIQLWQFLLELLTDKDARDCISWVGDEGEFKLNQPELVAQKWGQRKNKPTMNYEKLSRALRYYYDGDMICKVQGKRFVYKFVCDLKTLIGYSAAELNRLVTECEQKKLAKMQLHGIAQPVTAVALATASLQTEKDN
Outline: as §1

[4] = molecular target: T4, ERG (Homo sapiens, UniProt P11308 1-479); settings: protein: recombinant; tags: N-terminal GST; dsDNA, one strand shown
T4 sequence: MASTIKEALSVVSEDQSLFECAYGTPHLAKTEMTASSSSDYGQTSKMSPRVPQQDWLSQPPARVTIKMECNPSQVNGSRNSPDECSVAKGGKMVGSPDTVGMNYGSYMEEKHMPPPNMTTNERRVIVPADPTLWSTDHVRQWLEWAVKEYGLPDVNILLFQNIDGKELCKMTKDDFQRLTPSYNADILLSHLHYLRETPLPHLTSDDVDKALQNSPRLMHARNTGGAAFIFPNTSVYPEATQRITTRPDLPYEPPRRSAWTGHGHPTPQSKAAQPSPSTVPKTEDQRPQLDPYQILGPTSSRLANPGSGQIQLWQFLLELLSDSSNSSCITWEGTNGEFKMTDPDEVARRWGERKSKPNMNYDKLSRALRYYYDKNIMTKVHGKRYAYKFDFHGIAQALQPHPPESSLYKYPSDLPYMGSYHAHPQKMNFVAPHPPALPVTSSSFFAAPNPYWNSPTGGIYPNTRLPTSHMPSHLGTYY
Outline: as §1

[5] = molecular target: ELF1 (Homo sapiens, UniProt P32519 1-619); settings: protein: recombinant; tags: N-terminal GST; dsDNA, one strand shown
Outline: as §1

[6] = molecular target: T5, EHF (Homo sapiens, UniProt Q9NZC4 1-300); settings: protein: recombinant; tags: N-terminal GST; dsDNA, one strand shown
T5 sequence: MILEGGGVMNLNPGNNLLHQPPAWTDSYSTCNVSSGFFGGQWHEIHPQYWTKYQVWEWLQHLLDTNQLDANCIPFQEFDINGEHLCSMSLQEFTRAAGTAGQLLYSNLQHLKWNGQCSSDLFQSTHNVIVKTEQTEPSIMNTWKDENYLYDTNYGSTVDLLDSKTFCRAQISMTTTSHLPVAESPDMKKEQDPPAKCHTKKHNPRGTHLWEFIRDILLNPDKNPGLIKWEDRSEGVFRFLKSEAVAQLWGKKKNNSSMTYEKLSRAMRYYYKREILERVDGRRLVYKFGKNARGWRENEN
Outline: as §1

[7] = molecular target: SPI1 (Homo sapiens, UniProt P17947 1-270); settings: protein: recombinant; tags: N-terminal GST; dsDNA, one strand shown
Outline: as §1

[8] = molecular target: SPIB (Homo sapiens, UniProt Q01892 1-262); settings: protein: recombinant; tags: N-terminal GST; dsDNA, one strand shown
Outline: as §1

[9] = molecular target: T6, ELK3 (Homo sapiens, UniProt P41970 1-407); settings: protein: recombinant; tags: N-terminal GST; dsDNA, one strand shown
T6 sequence: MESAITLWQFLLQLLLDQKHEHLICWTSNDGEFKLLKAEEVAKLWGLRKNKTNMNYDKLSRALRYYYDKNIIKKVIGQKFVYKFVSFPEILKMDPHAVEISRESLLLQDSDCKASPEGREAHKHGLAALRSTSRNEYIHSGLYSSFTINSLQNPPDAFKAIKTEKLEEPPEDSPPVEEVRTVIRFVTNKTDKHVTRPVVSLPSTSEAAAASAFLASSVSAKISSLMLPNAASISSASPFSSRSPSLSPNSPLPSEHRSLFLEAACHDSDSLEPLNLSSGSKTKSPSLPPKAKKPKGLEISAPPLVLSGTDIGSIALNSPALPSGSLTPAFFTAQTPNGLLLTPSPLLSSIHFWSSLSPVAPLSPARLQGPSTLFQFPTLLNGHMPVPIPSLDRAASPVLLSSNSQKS
Outline: as §1

[10] = molecular target: T7, FEV (Homo sapiens, UniProt Q99581 1-238); settings: protein: recombinant; tags: N-terminal GST; dsDNA, one strand shown
T7 sequence: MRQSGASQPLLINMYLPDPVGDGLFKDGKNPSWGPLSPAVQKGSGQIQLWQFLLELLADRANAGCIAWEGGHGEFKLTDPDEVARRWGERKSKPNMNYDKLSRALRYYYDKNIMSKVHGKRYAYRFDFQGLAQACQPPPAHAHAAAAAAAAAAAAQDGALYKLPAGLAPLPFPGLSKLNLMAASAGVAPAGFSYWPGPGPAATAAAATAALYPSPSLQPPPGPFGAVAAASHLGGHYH
Outline: as §1

[11] = molecular target: ETV5 (Homo sapiens, UniProt P41161 1-510); settings: protein: recombinant; tags: N-terminal GST; dsDNA, one strand shown
Outline: as §1

[12] = molecular target: HSF1 (Homo sapiens, UniProt Q00613 1-529); settings: protein: recombinant; tags: N-terminal GST; chain copies: 3; dsDNA, one strand shown
Outline: as §1

[13] = molecular target: T8, SPIC (Homo sapiens, UniProt Q8N5J4 1-248); settings: protein: recombinant; tags: N-terminal GST; dsDNA, one strand shown
T8 sequence: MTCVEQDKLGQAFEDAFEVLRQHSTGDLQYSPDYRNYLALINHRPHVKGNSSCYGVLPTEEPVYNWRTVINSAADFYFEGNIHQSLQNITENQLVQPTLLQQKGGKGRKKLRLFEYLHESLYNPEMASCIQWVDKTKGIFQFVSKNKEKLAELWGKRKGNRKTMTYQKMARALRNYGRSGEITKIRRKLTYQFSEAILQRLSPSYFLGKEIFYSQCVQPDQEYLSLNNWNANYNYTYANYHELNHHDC
Outline: as §1

[14] = molecular target: ELF4 (Homo sapiens, UniProt Q99607 1-663); settings: protein: recombinant; tags: N-terminal GST; dsDNA, one strand shown
Outline: as §1

[15] = molecular target: T9, ELK4 (Homo sapiens, UniProt P28324-2 1-405); settings: protein: recombinant; tags: N-terminal GST; dsDNA, one strand shown
T9 sequence: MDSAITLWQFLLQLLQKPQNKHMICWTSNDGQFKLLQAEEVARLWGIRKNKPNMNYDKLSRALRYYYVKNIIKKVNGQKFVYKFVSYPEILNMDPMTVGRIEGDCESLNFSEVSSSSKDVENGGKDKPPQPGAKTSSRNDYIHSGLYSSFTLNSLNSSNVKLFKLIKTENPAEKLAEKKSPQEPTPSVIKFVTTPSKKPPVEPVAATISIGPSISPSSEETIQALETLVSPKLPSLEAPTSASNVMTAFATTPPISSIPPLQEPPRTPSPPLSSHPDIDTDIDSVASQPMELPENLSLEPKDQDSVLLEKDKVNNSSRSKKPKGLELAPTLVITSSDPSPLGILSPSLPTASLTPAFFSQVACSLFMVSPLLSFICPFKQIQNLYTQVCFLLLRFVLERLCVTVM
Outline: as §1

[16] = molecular target: T10, ETV2 (Homo sapiens, UniProt O00321 1-342); settings: protein: recombinant; tags: N-terminal GST; dsDNA, one strand shown
T10 sequence: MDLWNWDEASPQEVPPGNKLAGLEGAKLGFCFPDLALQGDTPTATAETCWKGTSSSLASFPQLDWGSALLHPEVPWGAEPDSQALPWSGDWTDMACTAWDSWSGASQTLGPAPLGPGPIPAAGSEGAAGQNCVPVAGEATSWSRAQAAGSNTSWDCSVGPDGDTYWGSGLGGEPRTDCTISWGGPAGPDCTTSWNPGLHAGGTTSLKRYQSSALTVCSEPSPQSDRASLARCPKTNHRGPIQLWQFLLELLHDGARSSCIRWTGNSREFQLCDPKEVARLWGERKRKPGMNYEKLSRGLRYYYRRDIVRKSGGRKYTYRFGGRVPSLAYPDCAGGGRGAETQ
Outline: as §1

[17] = molecular target: T11, ELF3 (Homo sapiens, UniProt P78545 1-371); settings: protein: recombinant; tags: N-terminal GST; dsDNA, one strand shown
T11 sequence: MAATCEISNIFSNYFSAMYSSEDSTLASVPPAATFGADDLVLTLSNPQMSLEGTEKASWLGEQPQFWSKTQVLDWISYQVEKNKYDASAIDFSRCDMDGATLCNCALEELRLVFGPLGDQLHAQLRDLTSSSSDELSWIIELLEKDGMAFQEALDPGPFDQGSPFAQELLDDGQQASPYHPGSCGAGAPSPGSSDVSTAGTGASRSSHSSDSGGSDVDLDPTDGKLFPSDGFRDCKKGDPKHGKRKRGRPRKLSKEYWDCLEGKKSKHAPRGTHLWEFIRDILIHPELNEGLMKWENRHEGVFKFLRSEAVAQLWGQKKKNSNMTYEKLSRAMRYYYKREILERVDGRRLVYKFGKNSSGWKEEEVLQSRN
Outline: as §1

[18] = molecular target: CRX (Homo sapiens, UniProt O43186 1-299); settings: protein: recombinant; tags: N-terminal GST; dsDNA, one strand shown
Outline: as §1

[19] = molecular target: ETV1 (Homo sapiens, UniProt P50549 1-477); settings: protein: recombinant; tags: N-terminal GST; dsDNA, one strand shown
Outline: as §1

ELF4, sequence (Q99607 whole entry): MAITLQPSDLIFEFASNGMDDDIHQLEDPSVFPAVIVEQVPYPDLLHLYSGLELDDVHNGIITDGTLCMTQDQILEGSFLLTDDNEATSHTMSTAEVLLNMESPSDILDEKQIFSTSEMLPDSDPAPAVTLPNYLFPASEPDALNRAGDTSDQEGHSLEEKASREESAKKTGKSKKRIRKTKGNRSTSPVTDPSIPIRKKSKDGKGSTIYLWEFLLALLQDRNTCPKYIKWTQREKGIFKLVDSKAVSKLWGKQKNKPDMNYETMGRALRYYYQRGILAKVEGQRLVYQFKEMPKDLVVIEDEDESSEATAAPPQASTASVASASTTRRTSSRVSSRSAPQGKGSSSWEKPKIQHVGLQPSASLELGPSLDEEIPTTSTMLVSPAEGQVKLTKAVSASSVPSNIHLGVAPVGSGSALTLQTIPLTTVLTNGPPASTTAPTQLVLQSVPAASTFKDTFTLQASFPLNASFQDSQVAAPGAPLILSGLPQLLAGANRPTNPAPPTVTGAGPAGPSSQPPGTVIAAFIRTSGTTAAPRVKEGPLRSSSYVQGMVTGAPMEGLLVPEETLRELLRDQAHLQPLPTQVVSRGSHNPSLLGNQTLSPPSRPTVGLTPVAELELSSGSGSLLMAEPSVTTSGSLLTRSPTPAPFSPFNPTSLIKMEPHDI
ETV5, sequence (P41161 whole entry): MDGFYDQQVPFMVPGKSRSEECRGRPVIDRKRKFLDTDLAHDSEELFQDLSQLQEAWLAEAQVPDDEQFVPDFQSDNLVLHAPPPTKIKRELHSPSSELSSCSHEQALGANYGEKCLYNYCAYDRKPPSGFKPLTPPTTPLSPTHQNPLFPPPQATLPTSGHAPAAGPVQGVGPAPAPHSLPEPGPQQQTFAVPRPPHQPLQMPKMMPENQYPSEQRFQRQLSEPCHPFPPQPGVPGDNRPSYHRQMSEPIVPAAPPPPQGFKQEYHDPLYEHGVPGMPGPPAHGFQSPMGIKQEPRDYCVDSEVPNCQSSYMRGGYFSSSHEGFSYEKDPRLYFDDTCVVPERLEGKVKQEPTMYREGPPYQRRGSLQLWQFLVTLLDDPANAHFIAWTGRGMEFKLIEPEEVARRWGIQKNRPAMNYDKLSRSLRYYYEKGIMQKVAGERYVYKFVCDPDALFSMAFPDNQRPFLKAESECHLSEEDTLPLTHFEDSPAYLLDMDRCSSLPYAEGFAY
ELF1, sequence (P32519 whole entry): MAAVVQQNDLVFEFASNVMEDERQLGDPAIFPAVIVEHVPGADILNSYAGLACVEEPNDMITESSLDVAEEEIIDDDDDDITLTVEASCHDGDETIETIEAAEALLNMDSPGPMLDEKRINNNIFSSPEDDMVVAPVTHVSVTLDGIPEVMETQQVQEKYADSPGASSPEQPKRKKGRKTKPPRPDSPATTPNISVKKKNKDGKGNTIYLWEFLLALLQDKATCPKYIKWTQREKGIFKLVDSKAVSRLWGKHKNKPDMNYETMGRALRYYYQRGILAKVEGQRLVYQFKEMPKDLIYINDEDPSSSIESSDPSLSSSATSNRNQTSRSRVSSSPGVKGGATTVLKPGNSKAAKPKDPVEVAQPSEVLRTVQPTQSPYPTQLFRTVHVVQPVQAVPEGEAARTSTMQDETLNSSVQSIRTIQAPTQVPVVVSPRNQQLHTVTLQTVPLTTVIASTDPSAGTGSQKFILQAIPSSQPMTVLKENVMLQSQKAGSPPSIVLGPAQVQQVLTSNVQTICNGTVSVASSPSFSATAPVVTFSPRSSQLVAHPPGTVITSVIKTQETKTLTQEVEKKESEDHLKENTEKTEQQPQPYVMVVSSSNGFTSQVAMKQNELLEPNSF
ETV1, sequence (P50549 whole entry): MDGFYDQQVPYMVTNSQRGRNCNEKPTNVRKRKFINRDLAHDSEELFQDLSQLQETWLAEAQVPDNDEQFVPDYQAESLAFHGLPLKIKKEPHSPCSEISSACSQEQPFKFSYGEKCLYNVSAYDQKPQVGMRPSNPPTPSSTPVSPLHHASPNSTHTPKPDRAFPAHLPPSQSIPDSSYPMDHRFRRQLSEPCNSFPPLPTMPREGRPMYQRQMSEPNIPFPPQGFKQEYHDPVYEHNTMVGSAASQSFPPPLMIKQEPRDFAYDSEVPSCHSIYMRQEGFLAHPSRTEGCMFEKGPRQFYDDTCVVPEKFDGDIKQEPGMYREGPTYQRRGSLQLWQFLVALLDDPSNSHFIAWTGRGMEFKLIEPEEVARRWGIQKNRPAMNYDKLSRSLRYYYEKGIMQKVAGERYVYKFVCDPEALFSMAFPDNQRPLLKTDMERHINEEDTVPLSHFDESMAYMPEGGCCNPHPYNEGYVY
SPIB, sequence (Q01892 whole entry): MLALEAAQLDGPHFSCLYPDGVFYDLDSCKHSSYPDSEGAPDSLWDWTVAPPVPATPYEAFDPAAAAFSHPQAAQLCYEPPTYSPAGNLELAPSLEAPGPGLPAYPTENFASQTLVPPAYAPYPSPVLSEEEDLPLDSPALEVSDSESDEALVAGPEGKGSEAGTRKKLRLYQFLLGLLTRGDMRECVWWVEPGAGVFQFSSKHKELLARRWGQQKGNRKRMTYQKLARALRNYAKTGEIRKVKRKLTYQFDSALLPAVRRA
CRX, sequence (O43186 whole entry): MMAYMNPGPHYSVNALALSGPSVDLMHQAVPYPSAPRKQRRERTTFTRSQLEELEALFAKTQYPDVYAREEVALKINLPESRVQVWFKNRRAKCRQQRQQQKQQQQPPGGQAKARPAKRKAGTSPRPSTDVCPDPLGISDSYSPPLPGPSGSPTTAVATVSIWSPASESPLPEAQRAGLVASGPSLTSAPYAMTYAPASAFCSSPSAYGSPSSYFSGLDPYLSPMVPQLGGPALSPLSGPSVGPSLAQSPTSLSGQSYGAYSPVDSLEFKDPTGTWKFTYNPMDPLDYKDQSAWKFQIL
HSF1, sequence (Q00613 whole entry): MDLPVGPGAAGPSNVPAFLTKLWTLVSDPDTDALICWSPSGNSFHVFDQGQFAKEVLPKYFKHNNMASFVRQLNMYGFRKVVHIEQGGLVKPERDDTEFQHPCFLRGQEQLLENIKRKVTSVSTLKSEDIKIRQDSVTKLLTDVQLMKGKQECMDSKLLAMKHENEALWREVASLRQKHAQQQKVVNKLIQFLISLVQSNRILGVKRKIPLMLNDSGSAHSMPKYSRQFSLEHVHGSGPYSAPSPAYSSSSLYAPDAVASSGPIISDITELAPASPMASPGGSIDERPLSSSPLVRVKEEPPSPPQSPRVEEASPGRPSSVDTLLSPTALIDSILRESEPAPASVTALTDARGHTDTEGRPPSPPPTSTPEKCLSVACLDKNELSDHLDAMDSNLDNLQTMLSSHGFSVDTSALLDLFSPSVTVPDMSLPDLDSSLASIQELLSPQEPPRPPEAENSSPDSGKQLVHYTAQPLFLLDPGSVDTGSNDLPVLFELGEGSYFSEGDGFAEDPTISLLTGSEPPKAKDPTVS

CTTCAT
binding signal [1]: 1.6 fold enrichment (6-mer frequency, TF over GST control) | binding signal [2]: 1.45 fold enrichment (6-mer frequency, TF over GST control) | binding signal [3]: 1.45 fold enrichment (6-mer frequency, TF over GST control) | binding signal [4]: 1.4 fold enrichment (6-mer frequency, TF over GST control) | binding signal [5]: 1.52 fold enrichment (6-mer frequency, TF over GST control) | binding signal [6]: 1.31 fold enrichment (6-mer frequency, TF over GST control) | binding signal [7]: 1.49 fold enrichment (6-mer frequency, TF over GST control) | binding signal [8]: 1.48 fold enrichment (6-mer frequency, TF over GST control) | binding signal [9]: 1.38 fold enrichment (6-mer frequency, TF over GST control) | binding signal [10]: 1.46 fold enrichment (6-mer frequency, TF over GST control) | binding signal [11]: 1.49 fold enrichment (6-mer frequency, TF over GST control) | binding signal [12]: 1.34 fold enrichment (6-mer frequency, TF over GST control) | binding signal [13]: 1.36 fold enrichment (6-mer frequency, TF over GST control) | binding signal [14]: 1.4 fold enrichment (6-mer frequency, TF over GST control) | binding signal [15]: 1.53 fold enrichment (6-mer frequency, TF over GST control) | binding signal [16]: 1.39 fold enrichment (6-mer frequency, TF over GST control) | binding signal [17]: 1.56 fold enrichment (6-mer frequency, TF over GST control) | binding signal [18]: 1.3 fold enrichment (6-mer frequency, TF over GST control) | binding signal [19]: 1.5 fold enrichment (6-mer frequency, TF over GST control)
